Target: USP14 (UniProt P54578)
Experiment: log2 ratio of Biotin-Ahx-Ub-VS probe labelling (fragment/DMSO); higher = less target engagement (more negative = stronger competition), active = hit call of the paper (q ≤ 0.05, log2 ratio ≤ -1)
Details: compound concentration: 200 uM; treatment time: 3 h
Procedure: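 Competitive ABPP in HEK293T cell lysate. Lysates were treated with each chloroacetamide fragment at 200 µM for 3 h, then with Biotin-Ahx-Ub-VS (0.5 µM, 1 h), NeutrAvidin-enriched and analysed by diaPASEF LC-MS/MS. Protein LFQ was median-normalised; average log2 ratio is fragment/DMSO from an unpaired t-test (n=3 treated, n=44 DMSO). Hits: q ≤ 0.05, log2 ratio ≤ -1, unique peptides ≥ 2.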

USP14, sequence (P54578 whole entry, the tested form may be a part): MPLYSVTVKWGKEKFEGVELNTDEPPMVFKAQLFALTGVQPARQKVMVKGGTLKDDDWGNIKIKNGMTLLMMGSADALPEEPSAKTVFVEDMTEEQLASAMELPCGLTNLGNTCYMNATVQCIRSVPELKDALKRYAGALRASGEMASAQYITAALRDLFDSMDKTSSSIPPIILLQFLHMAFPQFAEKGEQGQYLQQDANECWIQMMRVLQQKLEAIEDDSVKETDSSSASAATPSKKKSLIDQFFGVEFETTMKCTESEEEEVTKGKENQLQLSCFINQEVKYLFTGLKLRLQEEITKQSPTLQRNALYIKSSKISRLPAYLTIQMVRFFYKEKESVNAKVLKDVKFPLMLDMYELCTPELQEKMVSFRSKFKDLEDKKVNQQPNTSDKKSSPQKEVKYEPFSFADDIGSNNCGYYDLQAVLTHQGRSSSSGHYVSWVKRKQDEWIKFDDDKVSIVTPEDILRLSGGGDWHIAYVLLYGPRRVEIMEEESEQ

Compound | log2 ratio of Biotin-Ahx-Ub-VS probe labelling
N#Cc1ccc(Cl)cc1NC(=O)CCl | -0.283 (inactive)
O=C(CCl)NCCc1ccc(F)cc1 | -0.0749 (inactive)
O=C(CCl)N1CCCC2CCCCC21 (stereo not given) | -0.25 (inactive)
O=C(CCl)NC1CCN(C(=O)C2CCCCC2)CC1 | -0.0275 (inactive)
O=C(CCl)NCCC1COCCO1 (stereo not given) | -0.27 (inactive)
Cl.O=C(CCl)N1CCn2cncc2C1 | -0.259 (inactive)
CCC1c2ccsc2CCN1C(=O)CCl (stereo not given) | -0.479 (inactive)
O=C(O)C1Cc2ccccc2CN1C(=O)CCl (stereo not given) | -0.621 (inactive)
O=C(CCl)N1CCC(c2nc3ccccc3o2)CC1 | -0.483 (inactive)
O=C(CCl)N1CCC(=C(F)CO)C1 | 0.054 (inactive)
CC(NC(=O)CCl)c1cccc(Cl)c1 (stereo not given) | -0.42 (inactive)
Cc1ccn2cc(CNC(=O)CCl)nc2c1.Cl | 0.000672 (inactive)
O=C(CCl)N(C1CCCC1)C1CCS(=O)(=O)C1 (stereo not given) | -0.171 (inactive)
O=C(CCl)NC(Cn1ccccc1=O)c1ccccc1 (stereo not given) | -0.174 (inactive)
CN(C)S(=O)(=O)c1ccccc1CNC(=O)CCl | 0.0554 (inactive)
O=C(CCl)N1CCc2nc[nH]c2C1c1ccc(Cl)cc1 (stereo not given) | -0.69 (inactive)
Cc1nc(CN2CCCN(C(=O)CCl)CC2)no1.Cl | 0.0942 (inactive)
CNC(=O)C1(NC(=O)CCl)CCCCC1 | -0.0905 (inactive)
N#Cc1ccccc1N1CCN(C(=O)CCl)CC1 | -0.673 (inactive)
O=C(CCl)Nc1cccc(C(=O)N2CCSCC2)c1 | -0.335 (inactive)

Compound | log2 ratio of Biotin-Ahx-Ub-VS probe labelling
Cc1nc(CC2CCN(C(=O)CCl)CC2)no1 | -0.561 (inactive)
O=C(CCl)N1CC=C(c2c[nH]c3ccccc23)CC1 | -0.573 (inactive)
CC(=O)Nc1ccc(NC(=O)CCl)cc1 | 0.0669 (inactive)
O=C(CCl)Nc1cc(Cl)ccc1-n1cncn1 | -1.09 (active)
O=C(CCl)Nc1cc(Cl)ccc1C(=O)O | 0.0912 (inactive)
O=C(CCl)N1CCCCCC1c1ncon1 (stereo not given) | -0.087 (inactive)
Cl.O=C(CCl)N[C@H]1C[C@@H](n2cccn2)C1 | -0.208 (inactive)
O=C(CCl)NC1CCOc2ccccc21 (stereo not given) | -0.937 (inactive)
CNC(=O)C1CCN(C(=O)CCl)CC1 | -0.146 (inactive)
O=C(CCl)Nc1cccc2ncccc12 | 0.338 (inactive)
CC(NC(=O)CCl)c1csc(-c2ccccc2)n1.Cl (stereo not given) | -0.367 (inactive)
CCN(C(=O)CCl)C1CCS(=O)(=O)C1 (stereo not given) | -0.155 (inactive)
O=C(CCl)NCC1(c2ccccc2)CC1 | 0.0125 (inactive)
Cl.O=C(CCl)N1CCC(Cc2nccs2)C1 (stereo not given) | -0.2 (inactive)
O=C(CCl)NCc1ccc2c(c1)OCO2 | 0.052 (inactive)
O=C(CCl)N1CCCN(C(=O)c2ccc(Cl)cc2)CC1 | -0.452 (inactive)
O=C(CCl)N1c2ccccc2NC(=O)C12CCCC2 | -0.661 (inactive)
CCN(C(=O)CCl)C1CCCCC1 | -0.0238 (inactive)
Cc1ccc(C(=O)NCCNC(=O)CCl)cc1 | -0.414 (inactive)
O=C(CCl)N1CCOC(CCc2ccccc2)C1 (stereo not given) | -0.562 (inactive)
